High-throughput results (PubChem)
In the library only some 3.5% were active in any assay of this set; here they are far more common.
IkB signaling – IkB pathway inhibition in ABC-DLBCL cells; ABC-DLBCL IkBa-CBG/CBR dual luciferase ratio, 4 h; response scale: scaled: untreated 0%, proteasome inhibitor 100%; Potency, µM (series often up to 57.1 µM), for the others: at the top dose IkBa stabilization activation; 0.04% of 110,000 active; AID 445; active means well fitted curve in the direction sought with a large enough effect in the signal ratio, not every such curve was filed as active; inconclusive means small, poorly fitted or top-dose-only effect, or a change in a side signal; the % refers to the signal ratio;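 further: the direction sought is a rising ratio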
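Luminescence ratio of IκBα-fused green versus native red beetle luciferase in OCI-Ly3 cells, 4 h post-doxycycline with compound; red signal alone, scaled from basal (0%) to zero light (-100%), flagged nonspecific or cytotoxic effects.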
HEK293 cAMP cs – counter-screen for TSHR agonists: cAMP increase in parental HEK293; parental HEK293 CNG cAMP sensor, membrane potential fluorescence; Potency, µM (top dose mostly 57.1 µM), without a hit: at the top dose activation, most hits filed as activators; 2.5% of 73,000 active; active means well fitted activation curve with a large enough effect; inconclusive means small, poorly fitted or top-dose-only effect; inactive means no such curve, though single readings can be large or run the other way; further: % of control where 0% means no effect; nearly all actives have a fitted effect of over 55% in size
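Counterscreen for endogenous-receptor signalling: CNG-channel HEK 293 cells report cAMP rise by membrane depolarization. After 60 min dye equilibration with 100 uM RO 20-1724, compounds incubated 30 min before bottom-read fluorescence at 590 nm.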
TSHR agonist – agonists of human thyroid stimulating hormone receptor; 0.48% of 73,000 active; Potency, µM (titrated, usually from 57.1 µM), inactives show top-dose activation, usual class: activators; AID 926; HEK293-CNG-TSHR cells (CNG channel as cAMP sensor), membrane potential dye, cAMP; P16473; active means well fitted activation curve with a large enough effect in the main read-out, with a control signal flat, not every such curve was filed as active; inconclusive means small, poorly fitted or top-dose-only effect, or a change in a side signal; inactive means no such curve, though single readings can be large or run the other way; % of control where 0% means no effect;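 further: the control signal comes from parental cells without the receptor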
Target sequence (P16473 whole entry, looked up): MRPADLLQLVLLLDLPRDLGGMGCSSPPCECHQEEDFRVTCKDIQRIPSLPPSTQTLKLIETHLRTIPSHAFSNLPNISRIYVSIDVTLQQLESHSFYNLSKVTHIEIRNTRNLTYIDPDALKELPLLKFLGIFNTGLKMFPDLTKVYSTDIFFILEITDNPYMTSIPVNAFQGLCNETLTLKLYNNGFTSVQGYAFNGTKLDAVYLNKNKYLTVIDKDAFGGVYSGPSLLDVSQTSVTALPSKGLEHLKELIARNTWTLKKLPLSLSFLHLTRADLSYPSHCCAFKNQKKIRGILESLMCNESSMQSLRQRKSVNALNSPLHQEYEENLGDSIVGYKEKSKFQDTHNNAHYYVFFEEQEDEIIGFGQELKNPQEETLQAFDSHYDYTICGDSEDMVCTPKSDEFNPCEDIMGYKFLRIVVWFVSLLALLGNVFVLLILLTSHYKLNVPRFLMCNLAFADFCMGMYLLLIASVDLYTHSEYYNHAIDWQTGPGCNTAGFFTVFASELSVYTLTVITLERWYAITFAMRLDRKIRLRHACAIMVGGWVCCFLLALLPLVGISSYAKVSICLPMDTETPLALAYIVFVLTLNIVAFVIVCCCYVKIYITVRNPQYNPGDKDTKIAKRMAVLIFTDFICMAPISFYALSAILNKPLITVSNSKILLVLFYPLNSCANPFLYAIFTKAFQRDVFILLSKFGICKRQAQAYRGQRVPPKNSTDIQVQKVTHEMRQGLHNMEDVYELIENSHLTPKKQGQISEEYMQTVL
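cAMP rise detected as CNG-channel membrane depolarization by fluorescent dye (emission 590 nm), 30 min after compound, following 60 min dye loading containing 100 uM RO 20-1724 at room temperature. Cells: TSHR/CNG HEK 293, with parental CNG HEK 293 as control.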
Hsp90 Hop PPI – changes Hsp90-Hop TPR2A binding signal, up or down; AlphaScreen TPR2A-His6 binding biotin-Hsp90 C-terminal peptide; Potency, µM (series often up to 57 µM), inactives show at the top dose activity change, negative = inhibition; 0.44% of 71,000 active; active means well fitted curve in either direction with a large enough effect; inconclusive means small, poorly fitted or top-dose-only effect, or another doubt; further: on the % scale 0 is the no-effect control and ±100 the full control effect
CRE Fsk mod – alters forskolin-stimulated CRE reporter signaling in CHO cells; CHO CRE-bla reporter (cAMP response element driving beta-lactamase), forskolin EC10, beta-lactamase ratio; Potency, µM (top dose mostly 38.2 µM), for inactives: at the highest dose activity change, negative = inhibition, usual class: activators; 2.5% of 71,000 active; active means well fitted activation curve with a large enough effect in the signal ratio, with a control signal flat, not every such curve was filed as active; inconclusive means small, poorly fitted or top-dose-only effect, or effect the other way, or a change in a side signal; the % refers to the signal ratio; further: % of control where 0% means no effect
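Modulation of forskolin-driven signalling is measured in CHO cells carrying a CRE-controlled beta-lactamase reporter. Cells are stimulated with EC10 NKH 477 in the presence of titrated compound for 3 h at 37 °C, then loaded with CCF4 for 2 h at room temperature.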
Active calls of the source: *; ? = inconclusive; . = no result given; [ ] = remark or other dose. Potency means the concentration at half of the fitted maximal effect.

SMILES	IkB signaling	HEK293 cAMP cs	TSHR agonist	Hsp90 Hop PPI	CRE Fsk mod
COc1ccc(C(c2sc3nc(C)nn3c2O)N2CCC(O)CC2)cc1OC (stereo not drawn)	-0.1%	5.7%	-3.6%	-1.6%	3.16µM*
CCOc1ccc(-c2nnc(-c3snc(-c4ccc(F)cc4)c3N=CN(C)C)o2)cc1	1.4%	15.8µM*	?	7.8%	13.9%
O=C(O)/C=C\C(=O)Nc1ccc2c(c1)C(=O)c1cc(F)ccc1-2	8.4%[11.4 µM]	-25.0%[11.4 µM]	-18.8%[11.4 µM]	-11.9%[11 µM]	1.3%[7.6 µM]
O=C(CN(Cc1cccs1)C(=O)CN1C(=O)COc2ccccc21)NCc1ccco1	0.1%	15.8µM*	?	-3.5%	-3.7%
Cc1ccc(C)c(N2CCN(C(=O)C(C)n3nc(C)c4sc5ccccc5c4c3=O)CC2)c1 (stereo not drawn)	0.9%	.	.	.	.
O=C(O)c1ccccc1Cl	3.7%	16.5%	-4.8%	-3.0%	-3.7%
COc1cc(OC)cc(C(=O)N(Cc2nc(-c3cccc(C)c3)no2)C(C)C)c1	?	31.6µM*	?	11.1%	-5.0%
Cc1cc2oc(=O)cc(CN3CCCCC3C)c2c(C)c1Cl (stereo not drawn)	0.4%	25.1µM*	?	0.6%	-0.1%
O=S(=O)(Nc1nc2ccccc2nc1NCCN1CCOCC1)c1cccc(Cl)c1	1.6%	2.9%	13.1%	-4.6%	6.7%
COc1ccccc1N1CCN(c2ccc(-c3nc(-c4ccccc4)no3)cc2[N+](=O)[O-])CC1	2.2%	.	.	.	.
Cc1cc2c(cc1NS(=O)(=O)c1ccc(NC(=O)CC(C)C)cc1)n(C)c(=O)c(=O)n2C	-0.9%	.	.	.	.
Cc1ccc(-n2nnnc2SCC(=O)NCCC2=CCCCC2)c(C)c1	?	31.6µM*	?	10.7%	?
CCc1nnc(NC(=O)CSc2nnc(-c3ccccc3O)n2-c2ccc(C)cc2C)s1	?	20µM*	?	-6.2%	-10.9%
COc1ccc(NC(=O)c2cc(-c3ccc(O)cc3)on2)cc1OC	?	6.3%	4.1%	-3.5%	-0.8%
CCC(C)(C)n1nnnc1CN(Cc1cc2cc(OC)ccc2[nH]c1=O)C1CCCC1	-0.5%	20µM*	?	-4.6%	?
COC(=O)[C@@]1(Cc2ccc(F)cc2)[C@H]2c3cc(C(=O)N(C)C)n(Cc4cc(C)n(C)n4)c3C[C@H]2CN1C(=O)c1ccccc1	.	?	?	-7.6%	?
Cc1nc(SCC(=O)O)c2oc3ccccc3c2n1	-0.9%	12.0%	-0.2%	2.7%	?
COc1ccc(-n2nnc3c(=O)n(Cc4cccc(C)c4)cnc32)cc1	2.6%	25.1µM*	?	2.7%	0.5%
Cc1noc(C)c1COC(=O)c1ccc2c(c1)OCO2	0.4%	12.6%	4.7%	-0.3%	?
COc1ccc(OC)c(-c2cc(C(=O)Nc3c(C)nn(Cc4ccccc4)c3C)no2)c1	?	0.9%	4.1%	-7.3%	5.01µM*
COCCn1c(=O)c(-c2cccs2)nc2cnc(N(C)C)nc21	0.3%[11.4 µM]	1.3%	2.6%	8.4%	?
COc1ccc2c(CNC3CCCCCC3)c(C(=O)O)n(Cc3ccccc3F)c2c1	-3.8%	.	.	.	.
CC(=O)SC[C@@H](Cc1ccccc1)C(=O)NCC(=O)OCc1ccccc1	-0.3%[25.6 µM]	-17.6%[25.6 µM]	-3.2%[25.6 µM]	1.2%[26 µM]	-11.1%[17.1 µM]
C/C(Cl)=C/Cn1c(SCc2ccc(Cl)cc2)nc2c1c(=O)[nH]c(=O)n2C	-1.0%	10.2%	-1.6%	-0.7%	22.6%
N#CCSc1nnc(Cc2cccc3ccccc23)n1C1CCCCC1	?	15.8µM*	?	-4.5%	-6.8%
SMILES	IkB signaling	HEK293 cAMP cs	TSHR agonist	Hsp90 Hop PPI	CRE Fsk mod
Cc1oc(-c2ccc(C(=O)NC(C)c3ccccc3)cc2)nc1CS(=O)(=O)c1ccccc1 (stereo not drawn)	-0.4%	.	.	.	.
Cc1nc2cnc(Oc3ccccc3)nc2n(CCc2ccccc2)c1=O	0.6%[11.4 µM]	1.58µM*	?	0.7%	?
O=C(CCC(=O)OCC(F)(F)C(F)F)Nc1ccc(Cl)cc1	7.6%	31.6µM*	?	-1.6%	-0.7%
Cc1nc(NCc2ccco2)c(C#N)c2c1COC(C)(C)C2	2.8%	?	?	-4.7%	?
COC(=O)[C@@]1(Cc2ccc(F)cc2)[C@H]2c3cc(C(=O)N4CCCC4)n(Cc4ccc(C)c(F)c4F)c3C[C@H]2CN1C(=O)c1ccccc1	.	?	?	-18.5%	5.9%
c1coc(CSCc2cn3cccnc3n2)c1	0.5%	-0.1%	1.4%	-3.7%	-4.0%
CNc1nc(NC)nc(-n2c(C(F)(F)F)nc3ccccc32)n1	-5.4%	10.7%	9.8%	0.5%	12.6µM*
COc1ccc(-c2cc3ccc(O)c(CN4CCN(CCO)CC4)c3oc2=O)cc1OC	1.4%	.	.	.	.
COC(=O)[C@@]1(Cc2ccc(F)cc2)[C@H]2c3cc(C(=O)N4CCCC4)n(Cc4cc(C)n(C)n4)c3C[C@H]2CN1C(=O)c1ccccc1	.	15.8µM*	?	-11.9%	?
